As usually defined, the inhibition is the relative decrease from the control value, in per cent.

The text below walks through data of PubChem BioAssay AID463195 (Sanford-Burnham Center for Chemical Genomics, 2010).

Hit rate of the full screen: of about 330,000 compounds, about 4,600 (1.4%) were called active. This is one part of a sample in which actives are shown more often than they occur.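 Rule for the calls: active = inhibition of 40% or more at the single tested concentration; inactive = the rest.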

A short description of the assay: growth inhibitors of isogenic TIM10 control yeast, primary screen, counter-screen for tim10-1 yeast inhibitor project, luminescence, uHTS (AID 463195).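 Note: wild-type TIM10 isogenic control strain grown at permissive 25 °C; 0% = DMSO yeast wells and 100% = minimal medium wells without yeast.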 Particulars: S. cerevisiae TIM10 strain growth, BacTiter-Glo luminescence, 24 h; at 10 µM; active compounds read high. Background: A counterscreen serves to expose hits that act by an unwanted route or on another target.
Take `COc1ccccc1CNC(=O)CCCNS(=O)(=O)c1cccc2nsnc12`: the inhibition is 0.215% (inactive). Next, `Cn1cnnc1SCC(=O)Nc1ccc(N2CCOCC2)cc1`: -21.6% (inactive); `CCC1CCc2c(sc(NC(C)=O)c2C#N)C1` (stereo not given): 7.23% (inactive). Consider `C/C(=N\Nc1ccc([N+](=O)[O-])cc1)c1ccc(-n2nncc2C(C)(C)C)cc1`, for which the inhibition was 8.53% (inactive). The result for `COc1ccc(Cn2c(-c3ccc(Cl)cc3)c[n+]3ccccc23)cc1` reads 45.6% (active); that for `Cc1cccc(N(CC(O)CN(C)C)S(=O)(=O)c2ccccc2)c1` (stereo not given), 0.713% (inactive). The result for `COc1c(N2CCN(C(=S)Nc3ccccc3F)C(C)C2)c(F)cc2c(=O)c(C(=O)O)cn(C3CC3)c12` (stereo not given) reads 2.41% (inactive).

Regarding `Clc1ccc(C2=CSC3=Nc4cccc5cccc(c45)N23)cc1`, the inhibition was 21.2% (inactive).

Turning to `COc1ccc(NC(=O)COc2ccc(C(=O)c3ccc(F)cc3)cc2)cc1S(N)(=O)=O`, the inhibition is 7.33% (inactive). Turning to `CCN(CC(=O)Nc1ccc2c(c1)OCCO2)Cc1cc(=O)oc2cc(C)c(C)cc12`, the inhibition is 2.82% (inactive). On to `COCCCN1C(=O)c2ccc(C(=O)OCC(=O)NCc3ccccc3OC)cc2C1=O`, for which the inhibition was 2.82% (inactive).

On to `Cc1cccc(NC(=S)NC23CN4CN(CN(C4)C2)C3)c1`, for which the inhibition was -11.6% (inactive). The result for `CCOc1ccc(/C(O)=C2\C(=O)C(=O)N(c3ccc(OC)cc3)C2c2ccccc2[N+](=O)[O-])cc1` (stereo not given) reads 23.4% (inactive). Next, `CCc1ccccc1NC(=O)CSc1nnc([C@@H](NC(=O)OC(C)(C)C)C(C)C)o1`: 12.6% (inactive); `O=C(NCCN1C(=O)S/C(=C\c2cccnc2)C1=O)c1cccc(OC(F)F)c1`: 43.2% (active); `Cc1nc(C)c(-c2nnc(-c3cccc(S(=O)(=O)N(C)C)c3)o2)cc1C(=O)NN`: 11.6% (inactive).

For `O=C(CCNS(=O)(=O)c1ccc(Br)cc1)NCC1CCCO1` (stereo not given), the inhibition is -3.43% (inactive). The result for `COC(=O)c1ccc(OC(=O)c2nn(C)cc2Cl)c(OC)c1` reads 8.9% (inactive); that for `C=CCNC(=O)c1ccc2c3n(nc2c1)-c1ccc(C)cc1CO3`, 47% (active); that for `O=C(NC(=O)c1ccccc1N1CCCCC1)Nc1ccc(Br)cc1`, 14.8% (inactive). The result for `CN(c1ccc(OCC(=O)O)cc1)S(=O)(=O)c1ccc2ccccc2c1` reads -10.2% (inactive); that for `Cc1cccc(-n2ncc3c(=O)[nH]c(SCC(=O)Nc4cc(C)on4)nc32)c1`, -12.1% (inactive); that for `CC1CC(C)CN(CCC(=O)Nc2ccc3c(c2)CCC3)C1` (stereo not given), -5.01% (inactive). The result for `CCOC(=O)c1cc(C(=O)Nc2ccc(S(=O)(=O)Nc3ccc(OC)cc3)cc2)nn1C` reads 8.95% (inactive).

For `CSCCC(NC(=O)COc1ccccc1)C(=O)OCCOc1ccc(F)cc1` (stereo not given), the inhibition was -0.639% (inactive). For `CCn1c(C)cc(=O)cc1-c1ccc(Cl)cc1`, the inhibition was -2.03% (inactive). The result for `CC(C)(CCl)C(=O)Nc1ccc(Sc2ccc(F)cc2)cc1` reads 42.1% (active). Next, `CCOc1ccc(/C=N/NC(N)=S)cc1`: -25.2% (inactive). Consider `COc1ccc(C2=NS(=O)(=O)N(C)C(C(=O)NC(C)c3ccccc3)=C2)cc1` (stereo not given), for which the inhibition was -4.03% (inactive). For the compound `Cc1ccccc1OCC(=O)Nc1ccc(S(=O)(=O)N2CCOCC2)cc1`, the inhibition was 18.7% (inactive).

In the case of `Cc1ccc(-c2noc(CSc3nnc(-c4cccs4)n3C)n2)cc1`, the inhibition is 12.3% (inactive). The result for `Cc1ccc(OCc2n[nH]c(=S)n2-c2ccccc2)cc1` reads 16.5% (inactive); that for `CC(C)Oc1c(Br)cc(Br)cc1/C=N/NC(N)=S`, 51.7% (active); that for `CCOC(=O)c1cn[nH]c1NC(=S)Nc1ccccc1`, -4.24% (inactive). As to `COC(=O)CN1C(=O)C(C)(C)Oc2ccc(C(=O)Nc3cccc(OC)c3)cc21`, the inhibition was -1.11% (inactive).

For `N/C(=N\OC(=O)CCCC(=O)O)c1ncc(C(F)(F)F)cc1Cl`, the inhibition is -12.6% (inactive). Next, `O=C(NCc1ccc2c(c1)OCO2)c1c(O)nc2sccn2c1=O`: 45% (active). As to `C=CCn1c(Cn2nnc3ccccc32)nnc1SCC(=O)N/N=C/c1cc(Br)cc(OC)c1O`, the inhibition is -12.4% (inactive). As for `CCc1cc2cc(OC)ccc2nc1SCC(=O)Nc1cc(OC)c(OC)cc1C(=O)O`, the inhibition is 11.1% (inactive).

For `CCc1ccc(OCC(=O)NCC(c2ccc(Cl)cc2)N2CCCCC2)cc1` (stereo not given), the inhibition was 42.7% (active). For `N/C(Cc1ccc([N+](=O)[O-])cc1)=N\OC(=O)C1CCCCC1`, the inhibition is 56% (active). Next, `C=CCNC(=S)NNC(=O)c1ccc(Br)o1`: -5.99% (inactive); `COCCNc1nc(-n2nc(C)cc2C)nc2sc3c(c12)CCCC3`: 26.3% (inactive). Next, `COc1ccc(S(=O)(=O)NCCc2cc3ccc(C)c(C)c3[nH]c2=O)cc1`: 5.58% (inactive).

With `c1ccc(-c2nccc(-c3ccc(-n4cnc5ccccc54)cc3)n2)nc1`, the inhibition is 46% (active).

Regarding `CCn1c(=O)c([N+](=O)[O-])c(NCc2ccc3c(c2)OCO3)c2ccccc21`, the inhibition was 15.2% (inactive). For `C=C(C)c1cccc(C(C)(C)NC(=O)N2CCN(c3ncccn3)CC2)c1`, the inhibition is 3.72% (inactive). Next, `COc1ccc(NC(=O)/C(C#N)=C\c2cc(OC)c(OCc3ccc(C(=O)O)cc3)cc2Br)cc1`: 26.4% (inactive). Next, `COC(=O)c1sc(-c2ccc(C(C)(C)C)cc2)cc1NC(=O)/C=C/C(=O)O`: -5.28% (inactive). Next, `COc1ccc(CN(C(=O)CSc2nnc(-c3ccc(OC)c(OC)c3)o2)c2ccc(F)cc2)cc1`: 40.5% (active); `O=C(CN1CCCCC1)N1c2ccccc2Sc2ccc(C(F)(F)F)cc21`: 13.9% (inactive).

As for `Cc1ccc(SCC(=O)NNC(=O)c2ccc(S(C)(=O)=O)cc2)cc1`, the inhibition is 2.08% (inactive). Next, `O=C(Nc1cccc(S(=O)(=O)N2CCCCC2)c1)c1cncc(Br)c1`: 8.29% (inactive).

Consider `CC(C)c1ccc(NC(=O)COC(=O)c2ccc(CN3CCCC3=O)cc2)cc1`, for which the inhibition is 1.1% (inactive).

Turning to `CN(/N=C/c1ccccc1)C(=S)c1ccccc1`, the inhibition is -6.07% (inactive). The result for `O=C(Nc1nnc(SCc2c(Cl)cccc2Cl)s1)c1cccc([N+](=O)[O-])c1` reads -29.2% (inactive); that for `COC(=O)c1c(NC(=O)CN2CCN(S(=O)(=O)c3ccccc3[N+](=O)[O-])CC2)sc2c1CCC(C)C2` (stereo not given), 14.5% (inactive); that for `O=C1c2ccccc2C(=O)c2c1cccc2N1CCN(CCO)CC1`, 12.2% (inactive).

Turning to `O=C(CCC1CCCN(C(=O)c2ccc(F)c(F)c2)C1)N1CCN(c2ccccn2)CC1` (stereo not given), the inhibition was 13.4% (inactive). The result for `CCc1ccc(C(CNc2nc(C(F)(F)F)nc3ccccc23)N(C)C)cc1` (stereo not given) reads 9.55% (inactive).
